The record followed here is PubChem BioAssay AID1347383 (Zoeller Lab, School of Medicine, Boston University, 2020).

Active and inactive are the calls of the source.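 How the source made its calls: active means cell survival after UV exposure 2 SD above solvent-only control wells at 10 µM, confirmed on one or two repeats; inactive means the rest.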

The assay can be described thus: protection of CHO cells from pyrene-fatty acid UV killing, primary screen, phospholipid biosynthesis inhibitor project, ZR-82 cells, Analyticon library, screen 2 (AID 1347383).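 Further: survival reflects blocked phospholipid synthesis cutting uptake of the phototoxic fatty acid; compound and fatty acid exposure 3 h then viability read next day.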 To be noted: ZR-82 CHO cells, CellTiter Blue, at 10 µM, peroxisome-deficient CHO-K1 variant, with DGAT-1, DGAT-2 and ACAT inhibitors. (In general: The colour change of resazurin is a common sign of viable cells or microbes.)
In the case of `CCCO[C@@H]1O[C@H](CO)[C@@H](O)[C@H](O)[C@H]1O[C@@H]1OC[C@@H](O)[C@H](O)[C@H]1O`, the result was inactive.

As to `CC1OC(n2cnc3c(N)ncnc32)C(O)C1O` (centres undefined), the outcome was inactive.

`O=c1ccc2ccc(O)cc2o1`: the call was inactive.

Consider `O=C1c2c(O)cc(O)cc2O[C@H](c2ccccc2)[C@H]1O`, for which the molecule was classed as inactive.

Take `CCCCCCCCCCCCC(O)/C=C/CCC(=O)O` (centres undefined): the outcome was inactive.

On to `CC(=O)CCCCCCc1ccc2c(c1)OCO2`, for which the molecule was classed as inactive.

For the molecule `CC(C)(O)[C@@H]1Cc2cc3ccc(=O)oc3cc2O1`, the molecule was classed as inactive.

`CC1CC(O)/C=C/C(O)CCC(=O)Cc2c(Cl)c(O)cc(O)c2C(=O)O1` (centres undefined): the molecule was classed as inactive.

Turning to `CC1(C)CCC[C@@]2(C)C1C[C@H]1O[C@@]1(C)[C@]21CC[C@](C)(CC(=O)O)O1` (some centres undefined), the molecule was called inactive.

With `CCCCCCCC(O)/C=C\C(O)CCC(O)CCCC(=O)O` (centres undefined), the result was inactive.

As for `CC/C=C\C/C=C\C/C=C\CCCCCCCC(=O)OCC(O)COC1OC(CO)C(O)C(O)C1O` (centres undefined), the outcome was inactive.

`CCCCCCOC1OC(COC2OCC(O)C(O)C2O)C(O)C(O)C1O` (centres undefined): the result was inactive.

For the molecule `CC1=CC2=C(C(=O)OC2O)C(O)C2CC(C)(C)CC12` (centres undefined), the call was inactive.

Turning to `CS/C=C/C(=O)O[C@@H]1CCC2=CC(=O)C(=C(C)C)C[C@]2(C)[C@H]1C`, the molecule was classed as inactive.

With `C/C=C/C1=C(Cl)C(=O)[C@@H](O)[C@@]1(O)C(=O)OC`, the molecule was classed as inactive.

As to `COc1cc(O)cc(O)c1C(=O)c1ccc(O)c(O)c1`, the molecule was classed as inactive.

On to `CCC(C)(O)C(O)C(=O)OCC1CC[N+]2([O-])CCCC12` (centres undefined), for which the molecule was classed as inactive.

Turning to `CC1CC(=O)C2CC12C(C)(O)CO` (centres undefined), the result was inactive.

Consider `O=c1c(O)c(-c2ccc(O)cc2)oc2cc(O)cc(O)c12`, for which the result was inactive.
